Experimental data as given in the supplement of paper PMC7411054.
Where a name gives a salt, the structure may show the parent alone.

Key:
Test in all cases: lowest phenotypically active concentration; higher = less potent
Settings in all cases: treatment time: 24 h
HepG2-ACTB-RAB5A = test system: HepG2-ACTB-RAB5A
Outline: (§1)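 Phenotypic activity depended on meeting both a deviation and a reproducibility criterion. The fifteen gene-edited A549, HepG2 and WPMY1 reporter lines were treated at 0.3, 1, 3 or 9 µM for 24 h, four wells each, then imaged live with features normalised to solvent control wells. Deviation required ≥3 of 4 wells past the 95th percentile of control Euclidean distances, and reproducibility a median replicate Pearson correlation above the 95th percentile of non-replicates.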

HepG2-CANX-COX4 = test system: HepG2-CANX-COX4
Outline: as §1

HepG2-GM130-SQSTM1 = test system: HepG2-GM130-SQSTM1
Outline: as §1

HepG2-TP53BP1-CLTA = test system: HepG2-TP53BP1-CLTA
Outline: as §1

HepG2-TUBA1B-RELA = test system: HepG2-TUBA1B-RELA
Outline: as §1

WPMY1-ACTB-RAB5A = test system: WPMY1-ACTB-RAB5A
Outline: as §1

WPMY1-CANX-COX4 = test system: WPMY1-CANX-COX4
Outline: as §1

WPMY1-GM130-SQSTM1 = test system: WPMY1-GM130-SQSTM1
Outline: as §1

WPMY1-TP53BP1-CLTA = test system: WPMY1-TP53BP1-CLTA
Outline: as §1

WPMY1-TUBA1B-RELA = test system: WPMY1-TUBA1B-RELA
Outline: as §1

Row | Compound | lowest phenotypically active concentration (HepG2-ACTB-RAB5A) [µM] | lowest phenotypically active concentration (HepG2-CANX-COX4) [µM] | lowest phenotypically active concentration (HepG2-GM130-SQSTM1) [µM] | lowest phenotypically active concentration (HepG2-TP53BP1-CLTA) [µM] | lowest phenotypically active concentration (HepG2-TUBA1B-RELA) [µM] | lowest phenotypically active concentration (WPMY1-ACTB-RAB5A) [µM] | lowest phenotypically active concentration (WPMY1-CANX-COX4) [µM] | lowest phenotypically active concentration (WPMY1-GM130-SQSTM1) [µM] | lowest phenotypically active concentration (WPMY1-TP53BP1-CLTA) [µM] | lowest phenotypically active concentration (WPMY1-TUBA1B-RELA) [µM]
1 | COc1cc(C[C@H]2C(=O)OC[C@@H]2Cc2ccc(OC)c(OC)c2)ccc1O [Arctigenin] | 9 | 9 | 9 | 1 | 1 | – | – | – | – | –
2 | NCC(=O)Nc1ccc(-n2nc(C(F)(F)F)cc2-c2ccc3c(ccc4ccccc43)c2)cc1 | 1 | 1 | 3 | 1 | 1 | ≤ 0.3 | 1 | 1 | ≤ 0.3 | ≤ 0.3
3 | Nc1cccc(-c2cc3c(Oc4cccc(O)c4)ncnc3[nH]2)c1 | 1 | 9 | 3 | 3 | 3 | 3 | 9 | 9 | 3 | 9
4 | O=C1NC(=O)C(c2ccccc2[N+](=O)[O-])=C1Nc1ccc(O)c(Cl)c1 | 9 | 9 | 9 | 3 | 3 | 9 | – | – | – | –
5 | FC(F)(F)c1ccc(/C=C/c2nc(COc3ccc(CCCCn4ccnn4)cc3)co2)cc1 | ≤ 0.3 | ≤ 0.3 | ≤ 0.3 | ≤ 0.3 | ≤ 0.3 | – | – | – | – | –
6 | COc1ccc2c(NC(=O)Nc3cccc(C(F)(F)F)n3)ccnc2c1 | 9 | 1 | 9 | 9 | 3 | 1 | 1 | 3 | 1 | –
7 | COc1cc(N2CCC(O)CC2)ccc1Nc1cc(Nc2ccccc2S(=O)(=O)C(C)C)c2cc[nH]c2n1 [Mps1-IN-1 dihydrochloride] | ≤ 0.3 | ≤ 0.3 | ≤ 0.3 | ≤ 0.3 | 1 | 9 | ≤ 0.3 | 3 | 3 | –
8 | C#Cc1cccc(Nc2ncnc3cc(OCCOC)c(OCCOC)cc23)c1 [erlotinib] | 3 | 3 | 3 | 9 | 3 | – | – | – | – | –
9 | COc1cc2ncnc(Nc3ccc(O)c(Br)c3)c2cc1OC | 3 | 9 | 9 | 3 | 3 | 3 | 3 | 3 | 3 | –
10 | COc1cc(Br)c(Nc2nc(-c3c(C)nc4ncccn34)cs2)c(Br)c1 | 1 | 1 | 1 | 1 | 1 | 1 | 1 | 1 | 3 | 1
11 | Cc1ccc(NC(=O)c2ccc(CN3CCN(C)CC3)cc2)cc1Nc1nc(-c2cccnc2)cs1 [masitinib] | 3 | 3 | 3 | 3 | 9 | 3 | 3 | ≤ 0.3 | 9 | 9
12 | O=C(c1cccc(Cl)c1F)N1CCN(Cc2cccc(Nc3nccs3)n2)CC1 | ≤ 0.3 | ≤ 0.3 | ≤ 0.3 | ≤ 0.3 | ≤ 0.3 | 1 | 9 | 3 | ≤ 0.3 | 1
13 | Nc1ccn([C@@H]2O[C@H](CO)[C@@H](O)[C@@H]2O)c(=O)n1 [cytarabine] | ≤ 0.3 | ≤ 0.3 | ≤ 0.3 | ≤ 0.3 | ≤ 0.3 | ≤ 0.3 | 1 | 1 | ≤ 0.3 | ≤ 0.3
14 | NC(=O)Nc1cc(-c2cccc(F)c2)sc1C(=O)N[C@H]1CCCNC1 [AZD 7762 hydrochloride] | ≤ 0.3 | 1 | ≤ 0.3 | ≤ 0.3 | ≤ 0.3 | ≤ 0.3 | ≤ 0.3 | 1 | ≤ 0.3 | ≤ 0.3
15 | Cc1noc(C)c1-c1cc(O)cc(C(O)c2ccccc2)c1 (stereo not drawn) | 3 | 3 | 3 | 3 | 3 | 3 | 3 | 1 | 3 | 3
16 | CS(=O)(=O)c1cccc(CNc2nc(Nc3ccc4c(c3)CCC(=O)N4)ncc2C(F)(F)F)c1 | 1 | 1 | 3 | 1 | 1 | 1 | 3 | 3 | 1 | 3

Row | Compound | lowest phenotypically active concentration (HepG2-ACTB-RAB5A) [µM] | lowest phenotypically active concentration (HepG2-CANX-COX4) [µM] | lowest phenotypically active concentration (HepG2-GM130-SQSTM1) [µM] | lowest phenotypically active concentration (HepG2-TP53BP1-CLTA) [µM] | lowest phenotypically active concentration (HepG2-TUBA1B-RELA) [µM] | lowest phenotypically active concentration (WPMY1-ACTB-RAB5A) [µM] | lowest phenotypically active concentration (WPMY1-CANX-COX4) [µM] | lowest phenotypically active concentration (WPMY1-GM130-SQSTM1) [µM] | lowest phenotypically active concentration (WPMY1-TP53BP1-CLTA) [µM] | lowest phenotypically active concentration (WPMY1-TUBA1B-RELA) [µM]
17 | Cc1cc(/N=N/c2ccc(S(=O)(=O)Nc3ccccn3)cc2)c(N)cc1O | 9 | 3 | 3 | 9 | 9 | 3 | 9 | 3 | 9 | 9
18 | CC[C@@H]1C(=O)N(C)c2cnc(Nc3ccc(C(=O)NC4CCN(C)CC4)cc3OC)nc2N1C1CCCC1 | ≤ 0.3 | 1 | ≤ 0.3 | ≤ 0.3 | ≤ 0.3 | ≤ 0.3 | ≤ 0.3 | ≤ 0.3 | ≤ 0.3 | ≤ 0.3
19 | Clc1ccc(C2(c3ccc(-c4cn[nH]c4)cc3)CCNCC2)cc1 | ≤ 0.3 | ≤ 0.3 | ≤ 0.3 | ≤ 0.3 | ≤ 0.3 | ≤ 0.3 | ≤ 0.3 | ≤ 0.3 | 1 | ≤ 0.3
20 | Nc1ccc(-c2ccc3ncc4ccc(=O)n(-c5cccc(C(F)(F)F)c5)c4c3c2)cn1 [Torin 2] | ≤ 0.3 | ≤ 0.3 | ≤ 0.3 | ≤ 0.3 | ≤ 0.3 | ≤ 0.3 | ≤ 0.3 | ≤ 0.3 | ≤ 0.3 | ≤ 0.3
21 | COc1ccc(-c2ccc3ncc4c(c3c2)n(-c2ccc(N3CCNCC3)c(C(F)(F)F)c2)c(=O)n4C)cn1 | ≤ 0.3 | ≤ 0.3 | ≤ 0.3 | ≤ 0.3 | ≤ 0.3 | ≤ 0.3 | ≤ 0.3 | ≤ 0.3 | ≤ 0.3 | ≤ 0.3
22 | Cc1ncc(-c2ccnc(Nc3ccc(S(C)(=O)=O)cc3)n2)n1C(C)C | ≤ 0.3 | ≤ 0.3 | ≤ 0.3 | ≤ 0.3 | ≤ 0.3 | ≤ 0.3 | ≤ 0.3 | ≤ 0.3 | ≤ 0.3 | ≤ 0.3
23 | Cc1cn(CCN2CCN(c3ccccc3-c3cc(C#N)cc(C(=O)NCCCN4CCCC4)c3)CC2)c2ccccc12 | 1 | 9 | 3 | 3 | 3 | 3 | 3 | 3 | 3 | 3
24 | O=C(CCCCSc1nc(-c2ccc(-c3ccccc3)cc2)cc(=O)[nH]1)NO | ≤ 0.3 | ≤ 0.3 | ≤ 0.3 | ≤ 0.3 | ≤ 0.3 | ≤ 0.3 | ≤ 0.3 | ≤ 0.3 | ≤ 0.3 | ≤ 0.3
25 | C[C@H]1COCCN1c1cc(C2(S(=O)(=O)C3CC3)CC2)nc(-c2ccc(NC(=S)NCCO)cc2)n1 | ≤ 0.3 | ≤ 0.3 | ≤ 0.3 | ≤ 0.3 | 1 | ≤ 0.3 | ≤ 0.3 | ≤ 0.3 | ≤ 0.3 | ≤ 0.3
26 | CC(=O)c1c(C)c2cnc(Nc3ccc(N4CCNCC4)cn3)nc2n(C2CCCC2)c1=O | ≤ 0.3 | ≤ 0.3 | ≤ 0.3 | ≤ 0.3 | ≤ 0.3 | 9 | 3 | 9 | 9 | 9
27 | C[C@@H](CN1CCC(n2c(=O)[nH]c3cc(Cl)ccc32)CC1)NC(=O)c1ccc2ccccc2c1 | 9 | 9 | 9 | 9 | 3 | 9 | 9 | 9 | 9 | 9
28 | Fc1ccccc1CNCc1ccc(-c2ccnc3[nH]ccc23)cc1 [OXA 06 dihydrochloride] | 1 | 1 | ≤ 0.3 | 1 | 1 | 1 | ≤ 0.3 | 1 | 9 | 1
29 | O=C(OC12CC3CC(CC(C3)C1)C2)c1ccc(NCc2cc(O)ccc2O)cc1 [Adaphostin] | 1 | 3 | 3 | 3 | 3 | 1 | 1 | 1 | 3 | 1
30 | CN(C)C1CCN(C(=O)c2ccc(NC(=O)Nc3ccc(-c4nc(N5CCOCC5)nc(N5CCOCC5)n4)cc3)cc2)CC1 | ≤ 0.3 | ≤ 0.3 | ≤ 0.3 | ≤ 0.3 | ≤ 0.3 | ≤ 0.3 | ≤ 0.3 | ≤ 0.3 | ≤ 0.3 | ≤ 0.3
31 | CC(=O)O[C@@]12CO[C@@H]1C[C@H](O)[C@@]1(C)C(=O)[C@H](O)C3=C(C)[C@@H](OC(=O)[C@H](O)[C@@H](NC(=O)OC(C)(C)C)c4ccccc4)C[C@](O)([C@@H](OC(=O)c4ccccc4)[C@H]21)C3(C)C [Docetaxel] | ≤ 0.3 | ≤ 0.3 | ≤ 0.3 | ≤ 0.3 | ≤ 0.3 | ≤ 0.3 | ≤ 0.3 | ≤ 0.3 | ≤ 0.3 | ≤ 0.3
